# Laboratory results: PubChem BioAssay (EPA / NIEHS)
# Activity calls are given as the source filed them. How the source made its calls: active means hit-call score of the fitted dose curve at least 0.9, where 1 is the maximum; inactive means score below 0.9.
# Key:
# [1] = target: Transcription factor E2F1 (Homo sapiens) (UniProt Q01094); experiment: ATG_E2F_CIS: Attagene CIS-FACTORIAL HepG2 Assay for human E2F Transcription Factor 1 (AID 2282935); conditions: HepG2 Attagene cis-reporter, E2F reporter RNA transcripts; actives raise or lower the signal
# Outline: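 Gain or loss of reporter transcript, fitted against DMSO, reflects E2F1-driven transcription. Transiently transfected HepG2 dosed 24 h before RNA isolation. Quantified by fluorescent RT-PCR products separated by capillary electrophoresis.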
# [2] = ATG_E_Box_CIS: Attagene CIS-FACTORIAL HepG2 Assay for human Enhancer Box (E-box) (AID 2282936); conditions: HepG2 E-box cis-reporter transcription, actives raise or lower the signal
# Outline: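 E-box-driven reporter transcripts measured in transiently transfected HepG2 after 24 h exposure: RNA reverse-transcribed, PCR-amplified, fluorescently labelled, digested and resolved by capillary electrophoresis. Gain or loss relative to DMSO.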
# [3] = ATG_M_61_CIS: Attagene CIS-FACTORIAL HepG2 Assay for M61 Transcription Factor (Internal Marker) (AID 2282937); conditions: HepG2 Attagene CIS-FACTORIAL M61 internal marker reporter; actives raise or lower the signal
# Outline: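 Background-control endpoint: HepG2 cells with cis-regulated reporter constructs, 24 h exposure, reporter mRNA detected via fluorescent primer extension and capillary electrophoresis; values from bidirectional fitting with DMSO baseline.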
# [4] = ATG_EGR_CIS: Attagene CIS-FACTORIAL HepG2 Assay for human Early Growth Response 1 (EGR1) (AID 2282938); conditions: HepG2 Attagene CIS-FACTORIAL EGR reporter mRNA; actives raise or lower the signal
# Outline: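 Endpoint derived by bidirectional fitting versus DMSO vehicle. Method: cis-promoter reporter units transfected into HepG2, 24 h dosing, RNA isolation, RT-PCR with 6-FAM primer extension and HpaI digestion, then capillary electrophoresis fluorescence detection.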
# [5] = ATG_M_19_CIS: Attagene CIS-FACTORIAL HepG2 Assay for M19 Transcription Factor (Internal Marker) (AID 2282939); conditions: HepG2 Attagene CIS-FACTORIAL M19 internal marker reporter; actives raise or lower the signal
# Outline: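 Signals come from fluorescence of labelled reporter-specific PCR fragments resolved by capillary electrophoresis, following 24 h treatment of HepG2 cells transfected with cis-promoter reporter units; activity was fitted in both directions relative to DMSO.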
# [6] = ATG_ERE_CIS: Attagene CIS-FACTORIAL HepG2 Assay for Estrogen Response Element (ERE) (AID 2282940); conditions: HepG2 ERE cis-reporter, Attagene RNA transcript; actives raise or lower the signal
# Outline: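 Fluorescence of capillary-separated, FAM-labelled reporter cDNA fragments indicates reporter mRNA levels in HepG2 cells exposed to chemicals for 24 h. Transient transfection with cis-regulated units; data fitted in both directions against DMSO.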
# [7] = ATG_Ets_CIS: Attagene CIS-FACTORIAL HepG2 Assay for human Erythroblast Transformation Specific (ETS) (AID 2282941); conditions: HepG2 ETS cis-reporter transcription, actives raise or lower the signal
# Outline: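 RT-PCR/capillary electrophoresis fluorescence read-out of reporter mRNA; HepG2 transient multi-reporter transfection; 24 h compound exposure; gain or loss of signal fitted bidirectionally relative to DMSO.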
# [8] = target: Hepatocyte nuclear factor 3-beta (Homo sapiens) (UniProt Q9Y261); experiment: ATG_FoxA2_CIS: Attagene CIS-FACTORIAL HepG2 Assay for human Forkhead box A2 (FOXA2) (AID 2282942); conditions: HepG2 cis-reporter transcription factor activity, 24 h; actives raise or lower the signal
# Outline: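 Measured: reporter mRNA induction or loss in HepG2 transiently carrying multiple cis-regulated reporter units, 24 h after dosing. Quantified by RT-PCR plus capillary electrophoresis, normalised to DMSO.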
# [9] = ATG_FoxO_CIS: Attagene CIS-FACTORIAL HepG2 Assay for human Forkhead box O (FoxO) (AID 2282943); conditions: HepG2 Attagene cis-reporter, FoxO element, mRNA; actives raise or lower the signal
# Outline: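 HepG2, transient MRTU transfection (cis element, endogenous TFs). Dose 24 h. TriZol RNA → oligo(dT) RT → PCR → 6-FAM primer extension → HpaI cut → CE. Gain/loss vs DMSO.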
# [10] = ATG_GATA_CIS: Attagene CIS-FACTORIAL HepG2 Assay for human GATA Binding Protein (AID 2282944); conditions: HepG2 GATA cis-element reporter, Attagene multiplex mRNA; actives raise or lower the signal
# Outline: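 After transfecting HepG2 cells with multiple cis-regulated reporter units, chemicals are dosed for 24 h; isolated RNA undergoes RT-PCR and fluorescent labeling before capillary electrophoresis, with activity expressed against DMSO.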
# [11] = ATG_GLI_CIS: Attagene CIS-FACTORIAL HepG2 Assay for human Zinc Finger Protein GLI1 (AID 2282945); conditions: HepG2, Attagene cis-factorial reporter mRNA, GLI element; actives raise or lower the signal
# Outline: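 Bidirectional curve fits relative to DMSO, using reporter mRNA levels from RT-PCR plus capillary electrophoresis. Cells were HepG2 transiently carrying cis-regulated reporter constructs, harvested 24 h after dosing.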
# [12] = ATG_GRE_CIS: Attagene CIS-FACTORIAL HepG2 Assay for human Glucocorticoid Response Elements (GRE) (AID 2282947); conditions: HepG2 GRE cis-reporter, Attagene multiplex mRNA; actives raise or lower the signal
# Outline: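 Reporter transcripts read by RT-PCR with capillary electrophoresis fluorescence after a 24 h chemical exposure of HepG2 cells transiently transfected with multiple cis-element reporter units. Gain or loss fitted against DMSO.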
# [13] = ATG_ISRE_CIS: Attagene CIS-FACTORIAL HepG2 Assay for human Interferon Regulatory Factor 1 (IRF1) binding to an Interferon-Stimulated Response Element (ISRE) (AID 2282948); conditions: HepG2 ISRE cis-reporter (Attagene), mRNA transcription readout; actives raise or lower the signal
# Outline: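 Read-out: fluorescent RT-PCR products resolved by capillary electrophoresis, reporting endogenous transcription factor activity via ISRE-driven reporter mRNA in transfected HepG2 cells dosed for 24 h; gain or loss fitted relative to DMSO.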
# [14] = ATG_M_32_CIS: Attagene CIS-FACTORIAL HepG2 Assay for M32 Transcription Factor (Internal Marker) (AID 2282949); conditions: HepG2 Attagene cis-factorial M32 reporter, mRNA; actives raise or lower the signal;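 further: background control marker of the multiplexed CIS panel rather than a real target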
# Outline: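 HepG2 transfectants (cis-regulated reporter transcription units) dosed 24 h. Reporter mRNA by RT-PCR plus CE, analysed as gain or loss relative to DMSO.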
# [15] = ATG_M_06_CIS: Attagene CIS-FACTORIAL HepG2 Assay for M06 Transcription Factor (Internal Marker) (AID 2282950); conditions: HepG2 Attagene CIS-FACTORIAL M06 internal marker reporter; actives raise or lower the signal
# Outline: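 HepG2 liver cells, 24 h exposure. Reporter transcripts from transfected cis-element constructs quantified by RT-PCR/capillary electrophoresis fluorescence. Bidirectional curve fit against DMSO.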
# [16] = target: Hypoxia-inducible factor 1-alpha (Homo sapiens) (UniProt Q16665); experiment: ATG_HIF1a_CIS: Attagene CIS-FACTORIAL HepG2 Assay for human Hypoxia Inducible Factor 1 (HIF1A) (AID 2282951); conditions: HepG2 Attagene cis-factorial HIF1a reporter transcription; actives raise or lower the signal
# Outline: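 Dosed 24 h, transfected HepG2 cells yielded total RNA whose reporter transcripts were RT-PCR-amplified and sized by capillary electrophoresis using fluorescent labelling; DMSO defined baseline, with gain and loss of signal both fitted.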
# [17] = target: Hepatocyte nuclear factor 6 (Homo sapiens) (UniProt Q9UBC0); experiment: ATG_HNF6_CIS: Attagene CIS-FACTORIAL HepG2 Assay for human Hepatocyte Nuclear Factor 6 (HNF6) (AID 2282952); conditions: HepG2 Attagene cis-factorial HNF6 reporter transcription; actives raise or lower the signal
# Outline: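 Readout: fluorescent reporter-transcript fragments resolved by capillary electrophoresis after RT-PCR, reflecting endogenous factor activity in transfected HepG2. Exposure 24 h. Gain or loss of signal fitted bidirectionally against DMSO.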
# [18] = target: Heat shock factor protein 1 (Homo sapiens) (UniProt Q00613); experiment: ATG_HSE_CIS: Attagene CIS-FACTORIAL HepG2 Assay for human Heat Shock Transcription Factor 1 (HSE) (AID 2282953); conditions: HepG2 HSE cis-reporter, Attagene RNA transcription; actives raise or lower the signal
# Outline: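 Endogenous transcription factor activity captured via cis-promoter reporter units transfected into HepG2; treatment lasted 24 h. Fluorescence intensity of reporter fragments analysed with bidirectional curve fitting, DMSO baseline.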
# [19] = ATG_MRE_CIS: Attagene CIS-FACTORIAL HepG2 Assay for human Metal Responsive Element (MRE) (AID 2282954); conditions: HepG2 MRE cis-reporter transcription, Attagene multiplex; actives raise or lower the signal
# Outline: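 Endogenous MRE-dependent transcription read as reporter mRNA in transiently transfected human HepG2 cells at 24 h. RNA reverse-transcribed, PCR-amplified, labelled and resolved by capillary electrophoresis; gain or loss relative to DMSO.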
# Sequence of Transcription factor E2F1 (Homo sapiens) (Q01094 whole entry, looked up): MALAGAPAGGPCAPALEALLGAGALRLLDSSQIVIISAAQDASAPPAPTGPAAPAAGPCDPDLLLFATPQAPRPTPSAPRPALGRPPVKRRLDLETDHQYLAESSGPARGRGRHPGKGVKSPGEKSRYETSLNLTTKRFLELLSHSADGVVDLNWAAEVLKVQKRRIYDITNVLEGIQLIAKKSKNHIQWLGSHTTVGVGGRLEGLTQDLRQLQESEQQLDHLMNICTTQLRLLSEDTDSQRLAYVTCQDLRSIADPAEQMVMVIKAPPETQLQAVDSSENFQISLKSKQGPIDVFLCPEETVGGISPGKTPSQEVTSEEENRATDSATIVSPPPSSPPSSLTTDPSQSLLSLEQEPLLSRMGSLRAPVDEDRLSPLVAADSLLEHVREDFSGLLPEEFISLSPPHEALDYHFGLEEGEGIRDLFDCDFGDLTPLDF
# Sequence of Heat shock factor protein 1 (Homo sapiens) (Q00613 whole entry, looked up, the tested form may be a part): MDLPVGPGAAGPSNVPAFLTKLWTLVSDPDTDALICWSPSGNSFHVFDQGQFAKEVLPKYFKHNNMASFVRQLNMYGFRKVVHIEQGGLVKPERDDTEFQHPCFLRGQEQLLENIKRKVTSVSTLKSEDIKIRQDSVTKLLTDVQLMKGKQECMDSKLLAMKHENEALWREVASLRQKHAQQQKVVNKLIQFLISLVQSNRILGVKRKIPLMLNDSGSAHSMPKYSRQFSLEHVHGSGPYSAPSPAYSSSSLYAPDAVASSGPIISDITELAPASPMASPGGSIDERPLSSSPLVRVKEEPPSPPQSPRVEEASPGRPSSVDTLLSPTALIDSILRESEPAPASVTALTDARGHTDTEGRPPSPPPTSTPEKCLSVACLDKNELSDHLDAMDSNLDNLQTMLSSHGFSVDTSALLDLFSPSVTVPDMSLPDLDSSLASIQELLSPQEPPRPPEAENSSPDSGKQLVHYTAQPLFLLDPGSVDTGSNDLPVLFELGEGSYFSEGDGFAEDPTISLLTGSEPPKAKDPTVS
# Sequence of Hepatocyte nuclear factor 3-beta (Homo sapiens) (Q9Y261 whole entry, looked up): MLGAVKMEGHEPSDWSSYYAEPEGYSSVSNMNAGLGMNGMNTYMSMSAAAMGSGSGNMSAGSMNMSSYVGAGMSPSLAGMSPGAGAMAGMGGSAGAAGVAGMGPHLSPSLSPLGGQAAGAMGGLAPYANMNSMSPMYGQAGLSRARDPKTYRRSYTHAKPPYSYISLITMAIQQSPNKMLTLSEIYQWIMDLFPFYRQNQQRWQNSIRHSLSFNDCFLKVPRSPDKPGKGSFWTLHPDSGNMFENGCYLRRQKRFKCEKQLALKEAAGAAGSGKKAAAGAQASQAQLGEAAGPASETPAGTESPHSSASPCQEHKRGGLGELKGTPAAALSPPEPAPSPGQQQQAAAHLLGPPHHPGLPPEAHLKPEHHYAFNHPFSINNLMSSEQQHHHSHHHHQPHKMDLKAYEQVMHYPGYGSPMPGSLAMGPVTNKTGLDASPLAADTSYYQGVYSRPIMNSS
# Sequence of Hypoxia-inducible factor 1-alpha (Homo sapiens) (Q16665 whole entry, looked up): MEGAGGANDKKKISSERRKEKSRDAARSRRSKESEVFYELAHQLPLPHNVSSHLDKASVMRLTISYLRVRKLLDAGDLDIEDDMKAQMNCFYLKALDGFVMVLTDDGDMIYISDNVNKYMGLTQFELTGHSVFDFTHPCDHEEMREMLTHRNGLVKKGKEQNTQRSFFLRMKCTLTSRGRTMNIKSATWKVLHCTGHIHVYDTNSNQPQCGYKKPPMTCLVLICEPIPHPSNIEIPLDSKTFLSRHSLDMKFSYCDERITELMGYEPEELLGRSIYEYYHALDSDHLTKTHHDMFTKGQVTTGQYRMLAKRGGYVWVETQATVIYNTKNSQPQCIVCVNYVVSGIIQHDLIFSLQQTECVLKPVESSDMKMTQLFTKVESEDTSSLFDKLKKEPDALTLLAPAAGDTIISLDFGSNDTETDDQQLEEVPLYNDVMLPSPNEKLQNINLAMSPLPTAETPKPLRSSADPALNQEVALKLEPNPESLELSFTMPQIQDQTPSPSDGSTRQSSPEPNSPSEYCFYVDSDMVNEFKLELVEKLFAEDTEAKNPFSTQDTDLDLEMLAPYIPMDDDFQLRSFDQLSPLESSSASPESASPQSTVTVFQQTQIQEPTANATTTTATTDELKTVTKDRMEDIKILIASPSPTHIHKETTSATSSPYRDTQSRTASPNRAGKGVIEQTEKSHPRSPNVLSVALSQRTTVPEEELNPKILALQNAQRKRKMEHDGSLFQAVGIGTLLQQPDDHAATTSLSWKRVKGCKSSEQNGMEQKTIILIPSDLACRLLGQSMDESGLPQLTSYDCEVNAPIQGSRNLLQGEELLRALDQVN
# Sequence of Hepatocyte nuclear factor 6 (Homo sapiens) (Q9UBC0 whole entry, looked up, the tested form may be a part): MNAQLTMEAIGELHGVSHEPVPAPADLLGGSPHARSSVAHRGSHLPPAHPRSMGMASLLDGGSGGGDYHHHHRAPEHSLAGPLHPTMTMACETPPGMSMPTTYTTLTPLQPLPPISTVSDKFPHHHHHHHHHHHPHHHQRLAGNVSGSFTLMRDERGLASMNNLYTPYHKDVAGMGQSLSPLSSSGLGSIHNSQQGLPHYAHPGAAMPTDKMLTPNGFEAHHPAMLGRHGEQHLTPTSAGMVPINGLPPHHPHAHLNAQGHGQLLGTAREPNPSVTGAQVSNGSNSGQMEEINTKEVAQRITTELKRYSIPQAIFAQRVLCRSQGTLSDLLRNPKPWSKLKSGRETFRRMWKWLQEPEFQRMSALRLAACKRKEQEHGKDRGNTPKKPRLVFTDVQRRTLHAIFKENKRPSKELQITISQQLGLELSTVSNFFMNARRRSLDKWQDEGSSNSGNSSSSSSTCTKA
smiles,measurement,setting,value
O=c1n(Cl)c(=O)n(Cl)c(=O)n1Cl,outcome,[1],inactive
same,outcome,[2],inactive
same,outcome,[3],inactive
same,outcome,[4],inactive
same,outcome,[5],inactive
same,outcome,[6],inactive
same,outcome,[7],inactive
same,outcome,[8],inactive
same,outcome,[9],inactive
same,outcome,[10],inactive
same,outcome,[11],inactive
same,outcome,[12],inactive
same,outcome,[13],inactive
same,outcome,[14],inactive
same,outcome,[15],inactive
same,outcome,[16],inactive
same,outcome,[17],inactive
same,outcome,[18],inactive
same,outcome,[19],inactive
CCCN(CC)CC1COC2(CCC(C(C)(C)C)CC2)O1 (centres undefined),outcome,[1],inactive
same,outcome,[2],inactive
same,outcome,[3],inactive
same,AC50,[4],15 µM (active)
same,outcome,[5],inactive
same,outcome,[6],inactive
same,outcome,[7],inactive
same,AC50,[8],16.9 µM (active)
same,outcome,[9],inactive
same,outcome,[10],inactive
same,outcome,[11],inactive
same,outcome,[12],inactive
same,outcome,[13],inactive
same,outcome,[14],inactive
same,outcome,[15],inactive
same,AC50,[16],22.7 µM (active)
same,AC50,[17],50 µM (active)
same,AC50,[18],60.3 µM (active)
same,AC50,[19],50 µM (active)
CN/C(=N\[N+](=O)[O-])NCc1cnc(Cl)s1,outcome,[1],inactive
same,outcome,[2],inactive
same,outcome,[3],inactive
same,outcome,[4],inactive
same,outcome,[5],inactive
same,outcome,[6],inactive
same,outcome,[7],inactive
same,outcome,[8],inactive
same,outcome,[9],inactive
same,outcome,[10],inactive
same,outcome,[11],inactive
same,outcome,[13],inactive
same,outcome,[14],inactive
same,outcome,[15],inactive
same,outcome,[16],inactive
same,outcome,[17],inactive
same,outcome,[18],inactive
same,outcome,[19],inactive
Cn1c(-c2ccccc2)cc(-c2ccccc2)[n+]1C,outcome,[1],inactive
same,outcome,[2],inactive
same,outcome,[3],inactive
same,outcome,[4],inactive
same,outcome,[5],inactive
same,outcome,[6],inactive
same,outcome,[7],inactive
same,outcome,[8],inactive
same,outcome,[9],inactive
same,outcome,[10],inactive
same,outcome,[11],inactive
same,outcome,[12],inactive
same,outcome,[13],inactive
same,outcome,[14],inactive
same,outcome,[15],inactive
same,outcome,[16],inactive
same,outcome,[17],inactive
same,outcome,[18],inactive
same,outcome,[19],inactive
COP(=O)(OC)O/C(C)=C/C(=O)N(C)C,outcome,[1],inactive
same,outcome,[2],inactive
same,outcome,[3],inactive
same,outcome,[4],inactive
same,outcome,[5],inactive
same,AC50,[6],23.5 µM (active)
same,outcome,[7],inactive
same,outcome,[8],inactive
same,outcome,[9],inactive
same,outcome,[10],inactive
same,outcome,[11],inactive
same,outcome,[13],inactive
same,outcome,[14],inactive
same,outcome,[15],inactive
same,outcome,[16],inactive
same,outcome,[17],inactive
same,outcome,[18],inactive
same,outcome,[19],inactive
CS(=O)(=O)c1cc(C(F)(F)F)ccc1C(=O)c1cnoc1C1CC1,outcome,[1],inactive
same,outcome,[2],inactive
same,outcome,[3],inactive
same,outcome,[4],inactive
same,outcome,[5],inactive
same,outcome,[6],inactive
same,outcome,[7],inactive
same,outcome,[8],inactive
same,outcome,[9],inactive
same,outcome,[10],inactive
same,outcome,[11],inactive
same,outcome,[12],inactive
same,outcome,[13],inactive
same,outcome,[14],inactive
same,outcome,[15],inactive
same,outcome,[16],inactive
same,outcome,[17],inactive
same,outcome,[18],inactive
same,outcome,[19],inactive
CC(C)NC(=O)N1CC(=O)N(c2cc(Cl)cc(Cl)c2)C1=O,outcome,[1],inactive
same,outcome,[2],inactive
same,outcome,[3],inactive
same,outcome,[4],inactive
same,outcome,[5],inactive
same,AC50,[6],20.6 µM (active)
same,outcome,[7],inactive
same,outcome,[8],inactive
same,outcome,[9],inactive
same,outcome,[10],inactive
same,outcome,[11],inactive
same,outcome,[13],inactive
same,outcome,[14],inactive
same,outcome,[15],inactive
same,outcome,[16],inactive
same,outcome,[17],inactive
same,outcome,[19],inactive
